Rows were chosen to be rich in hits. Some 5.9% of all compounds tested hit in one or more screens of this group.
GLP1R inv ag = GLP-1 receptor (human) inverse agonism; P43220; HEK293 GLP-1R CRE-luciferase, luminescence, 24 h; GLP-1R form is constitutively active; Potency, µM (doses to about 38.3 µM), for the others: top-dose activity change, negative = inhibition, most hits filed as inhibitors; hit rate 1.6% among 410,000; AID 624417; also: % is scaled to controls: 0 for no effect and ±100 for the full control effect; nearly all actives have a fitted effect of over 55% in size
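Seeding at 200 cells/uL, 12 h culture, 24 hr compound treatment, then luciferase reagent and a luminescence read; cells are HEK293 stably expressing a constitutively active GLP-1R plus cAMP-responsive luciferase.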
Gal4-VP16 FLuc = inhibits Gal4-VP16 luciferase reporter, ROR gamma counter-screen. Drosophila S2 Gal4-VP16 UAS-luciferase, luminescence, 20 h. Potency, µM (highest dose often 53.6 µM), for inactives: top-dose activity, negative = inhibition, most hits filed as inhibitors. hit rate 3.5% among 310,000. AID 2546;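 also: Gal4-VP16 expression switched on by copper sulfate through the metallothionein promoter; % is scaled to controls: 0 for no effect and ±100 for the full control effect; nearly all actives have a fitted effect of over 50% in size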
RORgamma inh = blocks mouse ROR gamma transcriptional activity; P51450; Drosophila S2 Gal4-RORgamma UAS-luciferase reporter, 20 h; Potency, µM (series often up to 53.6 µM), for the others: top-dose activity change, negative = inhibition, actives largely listed as inhibitors; hit rate 5.4% among 310,000; also: % is scaled to controls: 0 for no effect and ±100 for the full control effect; nearly all actives have a fitted effect of over 60% in size
Target sequence (P51450 whole entry, looked up, the tested form may be a part): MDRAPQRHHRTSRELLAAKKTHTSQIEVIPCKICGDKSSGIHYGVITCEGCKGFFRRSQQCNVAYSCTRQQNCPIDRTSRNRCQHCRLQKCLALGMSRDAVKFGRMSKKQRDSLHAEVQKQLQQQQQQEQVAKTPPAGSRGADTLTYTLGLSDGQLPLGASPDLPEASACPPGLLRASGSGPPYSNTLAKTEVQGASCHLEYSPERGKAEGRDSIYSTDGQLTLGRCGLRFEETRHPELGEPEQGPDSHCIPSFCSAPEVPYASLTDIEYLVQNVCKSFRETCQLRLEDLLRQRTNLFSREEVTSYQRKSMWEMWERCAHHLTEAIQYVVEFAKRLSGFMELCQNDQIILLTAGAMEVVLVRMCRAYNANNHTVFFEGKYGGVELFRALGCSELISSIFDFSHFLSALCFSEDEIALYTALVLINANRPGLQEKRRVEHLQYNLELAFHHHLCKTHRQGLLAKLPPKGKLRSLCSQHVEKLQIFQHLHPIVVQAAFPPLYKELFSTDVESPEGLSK
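Using a luciferase readout, inhibitors were identified by reduced reporter activity in Drosophila cells coexpressing a copper-inducible Gal4–ROR gamma fusion and UAS-driven Photinus luciferase, incubated 20 hr after 700 uM copper sulfate.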
GLP-1R agonist = GLP-1 receptor (human) agonism; P43220; HEK293 GLP-1R CRE-luciferase, luminescence, 4-6 h; cells express a hypersensitive GLP-1R form; Potency, µM (titrated, usually from 45.6 µM), for inactives: at the top dose activation, most hits filed as activators; hit rate 0.007% among 380,000; AID 624172; also: % of control where 0% means no effect
GLP1R cytotox = cytotoxic in the GLP-1 receptor inverse agonist counter-screen; HEK293 cAMP-luciferase reporter cells, luminescence, 24 h; Potency, µM (top dose mostly 38.3 µM), without a hit: at the top dose activity change, negative = inhibition, actives largely listed as inhibitors; hit rate 0.13% among 410,000;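 also: loss of luciferase light is scored as toxicity; % is scaled to controls: 0 for no effect and ±100 for the full control effect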
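Step one: seed cells (200 cells/uL, DMEM with 10% Nu serum, 1% pen-strep). Step two: 12-hour incubation at 37 deg C. Step three: pin 23 nL compound, incubate 24 hr. Step four: add luciferase reagent, read luminescence 12 min later.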
Active calls of the source: *; ? = inconclusive; · = no result shown; [ ] = remark or other dose. Calls follow the shape of the dose curve; as a rule, active = well fitted curve in the direction sought with a large enough effect; inconclusive = small, poorly fitted or top-dose-only effect, or another doubt; inactive = no such curve, though single readings can be large; an effect the other way counts as inactive or inconclusive. Potency is read from the fitted curve at half-maximal effect.

SMILES	GLP1R inv ag	Gal4-VP16 FLuc	RORgamma inh	GLP-1R agonist	GLP1R cytotox
COc1ccc(/C=C/C(=O)NCC(=O)N/N=C/c2cc(Br)ccc2OC)cc1	0%	-8%	36%	-2%	3%
Cc1nc2sc3c(c2c(=O)o1)CC(C)(C)OC3	1%	-2%	15%	-7%	-9%
Cc1nn(C)c(C(=O)Nc2ccc(Cn3cccn3)cc2)c1[N+](=O)[O-]	-6%	-7%	-30%	0%	-4%
COc1cc(CNC(=O)C2CC2)ccc1OCc1ccccc1	-14%	-6%	32µM*	11%	0%
CC(C)C[C@H](NC(=O)c1nc[nH]c1C(=O)N1CCN(c2ccccc2)CC1)C(=O)OCc1ccccc1	-13%	?	5µM*	6%	15%
CCOc1ccccc1NC(=O)Cn1c(=O)n(CC(=O)NCc2ccccc2Cl)c(=O)c2sccc21	9%	·	·	·	1%
O=C(CCc1ccccc1)NNC(=O)CCc1ccccc1	10%	-12%	-6%	-6%	2%
C/C(=N\NC(=O)CC#N)c1cc2ccccc2oc1=O	12%	6.3µM*	6.3µM*	-2%	-3%
CCOC(=O)Cc1csc(SCC(=O)Nc2cc(Cl)ccc2Oc2ccccc2)n1	10µM*	?	?	-2%	26%
COc1cc(CCCN2C(=S)NC[C@@H]2Cc2ccccc2)cc(OC)c1OC	9%	?	10µM*	2%	2%
CCCOc1ccc(NC(=O)CC2C(=O)N(C)C(=S)N2Cc2cccs2)cc1 (stereo unspecified)	7.9µM*	-5%	?	-7%	-19%
COc1ccccc1Nc1cc(C(=O)NCCCN(C)c2ccccc2)c2ccccc2n1	5.6µM*	·	·	·	68%
Cc1ccc(-n2nc3c(=O)n(C(C)C(=O)NCCCc4ccccc4)nc(C)c3c2C)cc1 (stereo unspecified)	5µM*	-7%	32%	0%	-15%
O=c1c2ccccc2nc(N/N=C/c2ccc(O)cc2)n1O	1%	-28%	11µM*	3%	-6%
CCC(Sc1nc2cc3c(cc2c(=O)n1CCCCCC(=O)NCc1ccc2c(c1)OCO2)OCO3)C(=O)NCCCOC (stereo unspecified)	1%	·	·	·	-8%
O=C(NCc1ccc(F)cc1)C(c1ccccc1)c1ccccc1	?	-3%	-23%	5%	-15%
CCN(CCCNC(=O)c1cc2c(=O)n(C)c3ccccc3c2s1)Cc1ccccc1	0%	·	·	·	-14%
Cc1ccc(-n2c(C)cc(C(=O)COC(=O)c3ccc[nH]c3=O)c2C)cc1C	?	0.02µM*	-38%	-4%	-2%
COc1ccc(NC(=O)CC2C(=O)N(c3ccc(F)cc3)C(=O)N2Cc2ccco2)cc1 (stereo unspecified)	-2%	·	·	·	-3%
C/C(CC(=O)Nc1ccc([N+](=O)[O-])cc1)=N\NC(=O)c1ccccc1O	7%	16µM*	11µM*	0%	17%
CCn1c(SCC(N)=O)nc2sc3c(c2c1=O)CCCC3	71%	?	11µM*	22%	-5%
COC(=O)c1c(C)nc(C)c(C(=O)OC)c1-c1ccccc1[N+](=O)[O-]	·	-18%	-11%	·	·
CCOC(=O)c1c(-c2ccc(C)o2)csc1NC(=S)NC(=O)N(C)C	-14%	2.2µM*	0.79µM*	-14%	?
COC(=O)C1(C(=O)OC)CC2=CC(CC2=O)Cc2ccccc2[C@@H]1C[N+](=O)[O-] (stereo partly specified)	·	-3%	16%	·	·
Cc1noc(NC(=O)c2ccc(Cl)c(Cl)c2)c1Cl	-14%	18µM*	?	-1%	-16%
Cc1ccc(-c2csc(N3CCN(CCCn4c(-c5ccncc5)nc5ccccc54)CC3)n2)cc1	?	-15%	-30%	-3%	-12%
CCCCc1ccc(-n2c(Cc3cccs3)n[nH]c2=S)cc1	?	?	1.4µM*	27%	-11%
Cc1ccc2oc(=O)c3cc(C(=O)N4CCN(c5ccccc5F)CC4)sc3c2c1	-16%	·	·	-2%	-29%

Screens as filed in PubChem.
